Data as given in ChEMBL document CHEMBL5308504, “Tm Shift (DSF) assay results for EUbOPEN Chemogenomics Library” (2023).
Several values for one entry are separate records, joined by “and”; a condition that tells them apart may be missing. Equal values may be shown once.

Assays:
[1] = biological target: Bromodomain-containing protein 4 (Homo sapiens) (UniProt O60885); conditions: Compound concentration 20.0 uM, Protein concentration 2.0 uM, Result type QC Liability
[2] = biological target: T1, Transcription intermediary factor 1-alpha (Homo sapiens) (UniProt O15164); conditions: Compound concentration 20.0 uM, Protein concentration 2.0 uM, Result type QC Liability
T1 sequence (whole entry): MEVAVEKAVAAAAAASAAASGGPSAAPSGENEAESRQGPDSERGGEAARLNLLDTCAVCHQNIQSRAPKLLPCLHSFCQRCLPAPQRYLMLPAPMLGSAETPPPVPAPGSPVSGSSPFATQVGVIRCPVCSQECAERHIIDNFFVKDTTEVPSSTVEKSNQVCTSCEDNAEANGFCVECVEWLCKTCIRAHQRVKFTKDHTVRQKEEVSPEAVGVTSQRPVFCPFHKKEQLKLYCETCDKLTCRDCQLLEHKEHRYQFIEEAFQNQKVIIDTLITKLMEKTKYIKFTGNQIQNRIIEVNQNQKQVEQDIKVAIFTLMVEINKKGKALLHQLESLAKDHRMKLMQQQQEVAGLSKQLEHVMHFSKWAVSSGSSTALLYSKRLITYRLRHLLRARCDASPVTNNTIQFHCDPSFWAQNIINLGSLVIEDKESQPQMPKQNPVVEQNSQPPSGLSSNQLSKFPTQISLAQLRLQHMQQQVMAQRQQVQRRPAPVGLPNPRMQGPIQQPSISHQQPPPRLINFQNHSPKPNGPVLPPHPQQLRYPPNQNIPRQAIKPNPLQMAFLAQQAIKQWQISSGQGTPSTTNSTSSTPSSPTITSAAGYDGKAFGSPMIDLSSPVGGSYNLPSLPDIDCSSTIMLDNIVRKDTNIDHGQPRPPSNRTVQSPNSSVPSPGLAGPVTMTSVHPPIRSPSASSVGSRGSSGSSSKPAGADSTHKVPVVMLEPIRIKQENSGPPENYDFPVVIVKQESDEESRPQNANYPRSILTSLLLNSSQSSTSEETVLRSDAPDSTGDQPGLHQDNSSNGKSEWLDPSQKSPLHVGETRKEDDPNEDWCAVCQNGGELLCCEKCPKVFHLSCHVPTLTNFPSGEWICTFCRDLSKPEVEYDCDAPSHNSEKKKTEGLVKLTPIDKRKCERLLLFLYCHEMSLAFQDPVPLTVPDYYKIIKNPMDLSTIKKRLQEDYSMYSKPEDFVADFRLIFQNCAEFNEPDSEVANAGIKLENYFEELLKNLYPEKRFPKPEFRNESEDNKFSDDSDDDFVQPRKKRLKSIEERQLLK

Row | SMILES | ΔTm [1] | ΔTm [2]
1 | O=C(O)/C=C/c1ccc(Cn2ccnc2)cc1 | -0.17 °C | -0.33 °C
2 | CCc1cc2c(cc1N1CCC(N3CCOCC3)CC1)C(C)(C)c1[nH]c3cc(C#N)ccc3c1C2=O | -2.92 °C | -0.86 °C
3 | CCCCC[C@@](C)(O)/C=C/[C@H]1C(=O)CC(O)C1C/C=C\CCCC(=O)O (some centres undefined) | -1.7 °C | -0.59 °C
4 | COc1cc(C)c(S(=O)(=O)N(C)CCOCC(=O)N(C)[C@H]2CCC[C@@H](N3CCN(C)CC3)C2)c(C)c1 | -1.54 °C | 0.17 °C
5 | COC(=O)c1sccc1S(=O)(=O)Nc1ccc(Nc2ccccc2)cc1OC | -3.85 °C | 0.59 °C
6 | O=C1CCCc2[nH]c(-c3ccnc(NCC4CC4)c3)c(Nc3ccccc3)c21 | -0.67 °C | -0.08 °C
7 | CN1CCCN(C(=O)c2cccc(-c3ccc(/C=C4/C(=O)Nc5ccc(Cl)cc54)o3)c2)CC1 | -4.14 °C | -5.43 °C
8 | Oc1c(CN2CCCC2)cc(COCc2ccccc2)c2cccnc12 | -2.69 °C | -4.08 °C
9 | Cc1cc(Cn2c(N3CC4(CNC4)C3)nc3cc(Cl)cc(N4CCN(C)CC4)c32)cc(C)c1F | -0.27 °C | 0.27 °C
10 | CCCCCCCC/C=C\CCCCCCCC(=O)NCCO | -1.73 °C | -2.56 °C
11 | CC(C)C[C@H](NC(=O)[C@@H](O)[C@H](N)Cc1ccccc1)C(=O)O | -0.66 °C | -0.82 °C
12 | Cc1c(N2CCCC2)nc2ccc(Br)cc2c1C(=O)NC[C@H](CCC(=O)O)c1ccccc1Cl | -0.88 °C and -3.16 °C | 0.3 °C and -2.24 °C
13 | COc1cc(-c2cn(C)c(=O)c3cnccc23)c(OC)cc1CN(C)C | -0.72 °C | 0.32 °C
14 | CN(C)c1ccc(-c2cc3ncccc3c(OCCCCO)n2)cc1 | -2.64 °C | -3.64 °C
15 | Cn1c(Nc2c(Cl)cccc2Cl)nc2ccc3nc[nH]c(=O)c3c21 | -3.08 °C | -3.83 °C
16 | COc1cc(C(N)=O)ccc1Nc1ncc2c(n1)N(CCC(C)C)[C@H](C)C(=O)N2C | 6.98 °C | -0.48 °C
17 | Fc1ccc(-c2nc(-c3ccc4ccccc4c3F)[nH]c2-c2ccncc2)cc1 | -0.46 °C | -0.4 °C
18 | CC(C)(C)c1cc(NC(=O)c2csc(Nc3ccccn3)n2)no1 | 1.16 °C | 1.12 °C
19 | COc1ccc(CSc2nnc(-c3ccc4ncsc4c3)o2)cc1C(F)(F)F | -5.83 °C | -2.33 °C

Row | SMILES | ΔTm [1] | ΔTm [2]
20 | O=C(Nc1ccc(-n2nc(-c3cccnc3)cc2C(F)(F)F)cn1)c1ccc(-c2ccccc2)c(F)c1 | -2.41 °C | 0.2 °C
21 | CCc1ccc(-c2ncn(CC3(F)CCN(C)CC3)c2-c2ccnc3[nH]ccc23)nc1 | -2.66 °C | -2.61 °C
22 | COC[C@@H](C)N[C@H]1CC[C@H](Nc2cc(-c3cccc(NCC4(C#N)CCOCC4)n3)c(Cl)cn2)CC1 | -0.6 °C | -3.05 °C
23 | CCCCCCCN(CCc1ccc(SC(C)(C)C(=O)O)cc1)C(=O)Nc1ccc(F)cc1F | -1.9 °C | -3.36 °C
24 | Cc1nsc(Nc2cnc(C(F)(F)F)cn2)c1C(=O)Nc1ccc(O[C@H]2CCCN(CC(F)(F)F)C2)nc1 | 1.66 °C | -2.89 °C
25 | CNC(=O)c1ccc2c(c1)ncn2-c1ccc(CC(=O)OC(C)(C)C)cc1 | -0.5 °C | -3.2 °C
26 | O=C(O)CCCCN(CCc1ccccc1OCc1ccc(CCc2ccccc2)cc1)Cc1ccc(C(=O)O)cc1 | -0.88 °C | 0.09 °C
27 | c1ccc2c(-c3coc4cc(-c5ccc(N6CCNCC6)cc5)cnc34)ccnc2c1 | -1.89 °C | -2.14 °C
28 | CCS(=O)(=O)Nc1cccc(Oc2cncc(Nc3ccc(I)cc3F)c2C(N)=O)c1 | -0.22 °C | 1.47 °C
29 | CC(C)C(=O)N[C@@H]1CCN(C(=O)Nc2nc3c(s2)-c2nc(-c4ccccc4Cl)ncc2CC3)C1 | -0.28 °C | -3.41 °C
30 | COc1cc(-c2cc([C@H](O)C3CC3)n3ncnc(N)c23)ccc1CO | 0.22 °C | 0.24 °C
31 | COc1c(NC(=O)c2cc3cccc(Oc4ccnc(C(=O)N5CCN(C)CC5)c4)c3n2C)cc(C(C)(C)C)cc1NS(C)(=O)=O | -2.76 °C | -2.21 °C
32 | Nc1ncnc2c1c(I)cn2[C@@H]1O[C@H](CO)[C@@H](O)[C@H]1O | -1.9 °C | -4 °C
33 | C[C@]12CC[C@@H]3c4ccc(O)cc4CC[C@H]3[C@@H]1C[C@H]1OC(=O)C[C@]12O | -11.6 °C | 0.49 °C
34 | Cn1cncc1-c1cn(-c2cccc(C(=O)Nc3cccc(C(F)(F)F)c3)c2)nn1 | -2.66 °C | -0.32 °C
35 | N[C@@H]1CCCC[C@H]1Oc1ccc2ncc(-c3cc4ccccc4o3)n2n1 | -0.47 °C | -0.16 °C
36 | CN1CCN(C(=O)c2ccc3cc2OCCOCCNc2ccn4ncc-3c4n2)CC1 | 0.71 °C | -0.01 °C
37 | C[C@@H]1OCC2(CCN(c3cnc(Sc4ccnc(N)c4Cl)c(N)n3)CC2)[C@@H]1N | -2.61 °C | -0.86 °C
